The values that follow come from PubChem BioAssay.

One may read the inhibition as the relative decrease from the control value, in per cent.

Assay [1] is described as follows: inhibitors of TNFa-induced NFkB p65 translocation, primary screen, imaging, HUVEC, MLSMR starter and 10KST1 sets (AID 438;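 active means inhibition above 20% together with a positive visual image hit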;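 further: compound added about 3h40 before a 20 min TNFalpha stimulation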;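 on inhibition: signal is the nuclear over cytoplasmic p65 intensity ratio per well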). As to conditions: HUVEC TNFa-induced p65 nuclear translocation; cell count: measured here: nuclei count (cytotoxicity indicator), at 2.08 µM unless noted; inhibition: at 2 µM, stronger effect = higher value unless noted.
Assay [2] can be described thus: inhibitors of mutant huntingtin aggregation, primary screen, imaging, exon1htt(103Q)mCFP cells, high-content imaging (AID 483;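 active means visual image review flags a hit and inhibition of aggregation exceeds 20%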;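 further: compound exposure lasted 3 days before fixation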;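 on nuclei count: percent of the per-plate median nuclei count of sample wells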). As to conditions: exon1htt(103Q)mCFP cell line, aggregate imaging, at 2 µM; inhibition of aggregation: stronger effect = higher value; nuclei count: measured here: cell count, toxicity.
Assay [3] is described as follows: inhibitors of E-selectin induction by TNFa, primary screen, imaging, HUVEC, immunofluorescence, MLSMR starter and 10KST1 sets (AID 487;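 active means visually confirmed hit in the image check and inhibition above 20%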;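 on inhibition: signal is fraction of cell area covered by stained E-selectin grains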;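 on nuclei count: 100% = median nuclei count of all wells on the same plate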). As to conditions: HUVEC TNFalpha-induced E-selectin immunofluorescence imaging, at 2 µM; inhibition: stronger effect = higher value; nuclei count: measured here: cell number, toxicity.
Assay [4] has as its target Voltage-gated potassium channel subunit beta-2 (Rattus norvegicus) (UniProt P62483). In words: KvBeta enzyme negative modulators, primary screen, biochemical, NADPH fluorescence (AID 622;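 active means fluorescence slope higher than the sample average by over 3 SD, cut at about -0.22 in these data, passing the limit was not always enough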;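 further: slope of raw intensity against log time taken from 70 to 1610 s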). As to conditions: recombinant KvBeta, 4-cyanobenzaldehyde reduction, at 10 µM, stronger effect = higher value.
For assay [5] the target is unchanged. In words: KvBeta positive modulators, primary screen, biochemical, NADPH fluorescence (AID 623;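 active means NADPH fluorescence slope more negative than the mean of all samples by about 3 SD, 99.7% confidence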;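 further: fluorescence intensity change per second fitted from 20 to 320 s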). As to conditions: Recombinant KvBeta, NADPH fluorescence decrease slope, 10 min; at 10 µM; stronger effect = lower value.
Assay [6] deals with Alpha-2C adrenergic receptor (Homo sapiens) (UniProt P18825). Kind of assay: modulators of alpha2C/GIRK thallium flux, primary screen, cell-based, HEK293 alpha2C/GIRK1/2 (AID 624;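 active means fluorescence slope after compound addition differing from the mean of all screened samples at 99.7% confidence, in either direction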;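 further: slope of fluorescence ratio to pre-addition baseline per second over 15 to 24 s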). As to conditions: thallium flux BTC fluorescence, at 10 µM, actives lie on both sides.
A short description of assay [7]: inhibitors of Sendai virus-induced IRF3 signaling, primary screen, TLR/RLR signaling modifier project, cell-based, Sendai virus stimulus, luciferase, 10K MLSCN set (AID 602276).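 Further: firefly luciferase from ISG56 promoter only with Renilla not read in this screen; 0% = Sendai virus plus DMSO and 100% = medium plus DMSO without virus.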 As to conditions: HEK293 RL24 IRF3 luciferase reporter, at 10 µM, stronger effect = higher value. A general note: A reporter such as luciferase makes a cellular process visible.
Assay [8] in a line: inhibitors of poly I:C-induced TLR3 signaling, primary screen, cell-based, poly I:C stimulus, luciferase, 10K MLSCN set (AID 602277;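 active means inhibition of the reporter signal at or above 50%; inactive means inhibition below 50%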). As to conditions: HEK293-TLR3 RL24 IRF3 luciferase reporter, at 10 µM, stronger effect = higher value.

Active and inactive are the calls of the source.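 How the source made its calls, unless noted: active means inhibition at or above 50% at 10 µM; inactive means inhibition below 50%.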

Voltage-gated potassium channel subunit beta-2 (Rattus norvegicus), sequence (P62483 whole entry, looked up): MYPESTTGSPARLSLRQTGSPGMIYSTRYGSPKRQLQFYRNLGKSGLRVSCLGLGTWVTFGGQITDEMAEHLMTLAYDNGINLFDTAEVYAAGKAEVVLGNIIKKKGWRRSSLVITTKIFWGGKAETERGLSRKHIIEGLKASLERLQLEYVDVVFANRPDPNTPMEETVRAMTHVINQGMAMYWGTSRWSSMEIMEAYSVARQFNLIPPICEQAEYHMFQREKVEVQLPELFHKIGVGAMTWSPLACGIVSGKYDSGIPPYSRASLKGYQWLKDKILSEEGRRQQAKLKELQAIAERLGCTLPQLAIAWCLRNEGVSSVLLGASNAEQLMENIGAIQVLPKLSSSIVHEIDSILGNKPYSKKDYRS
Alpha-2C adrenergic receptor (Homo sapiens), sequence (P18825 whole entry, looked up): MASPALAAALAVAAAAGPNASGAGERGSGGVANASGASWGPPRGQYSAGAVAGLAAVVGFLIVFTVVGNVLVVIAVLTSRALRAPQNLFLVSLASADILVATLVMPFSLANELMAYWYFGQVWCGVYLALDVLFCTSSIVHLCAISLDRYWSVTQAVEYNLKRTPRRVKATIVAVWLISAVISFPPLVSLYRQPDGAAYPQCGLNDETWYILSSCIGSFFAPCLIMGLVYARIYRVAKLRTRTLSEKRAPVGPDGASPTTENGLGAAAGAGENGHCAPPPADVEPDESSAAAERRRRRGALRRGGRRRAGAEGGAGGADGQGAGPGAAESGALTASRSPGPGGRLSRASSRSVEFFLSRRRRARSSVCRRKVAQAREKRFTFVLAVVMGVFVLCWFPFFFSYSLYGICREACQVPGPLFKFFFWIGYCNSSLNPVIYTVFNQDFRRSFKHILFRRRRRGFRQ

Take `COc1ccc(S(=O)(=O)NC(CC(=O)N2CCC3(CC2)OCCO3)c2ccco2)cc1` (stereo not given): the cell count in assay [1] is 633. For the same compound, the inhibition is 6.7% (inactive) in assay [1], -121% (inactive) in assay [3], 17.9% (inactive) in assay [7] and 22.1% (inactive) in assay [8]. For the same compound, the inhibition of aggregation in assay [2] is 16.2% (inactive). The results for the nuclei count in assay [2] and in assay [3] were 86.8% and 144%, respectively. In assay [4], the fluorescence slope was -0.451 (inactive). The NADPH fluorescence slope in assay [5] was -0.000345 (inactive). Further, the slope in assay [6] is 0.00534 (inactive).
Consider `CCOc1ccc(C2SCC(=O)Nc3c2c(=O)[nH]n3C2CCCCCC2)cc1` (stereo not given), for which, in assay [1], the cell count was found to be 286. Also, the inhibition in assay [1] is 23.8% (inactive); in assay [3], -14.2% (inactive); in assay [7], -12.2% (inactive); in assay [8] it was 98.8% (active). For the same compound, the inhibition of aggregation in assay [2] is 7.5% (inactive). Besides, the nuclei count in assay [2] came to 88.4%; in assay [3] it was 102%. For the same compound, the fluorescence slope in assay [4] was -0.408 (inactive). Besides, in assay [5], the NADPH fluorescence slope is -2.7e-05 (inactive). In assay [6], the slope was 0.00778 (inactive).
In assay [1], `Cc1ccc(C2SCC(=O)Nc3c2c(=O)[nH]n3C2CCOC(C)(C)C2)cc1` (stereo not given) displayed a cell count of 378. Also, the inhibition is -0.6% (inactive) in assay [1], -20.4% (inactive) in assay [3], 18% (inactive) in assay [7] and 29.8% (inactive) in assay [8]. Moreover, the inhibition of aggregation in assay [2] is -18.2% (inactive). Besides, the values for the nuclei count in assay [2] and in assay [3] were 128% and 111%, respectively. Besides, in assay [4], the fluorescence slope was -0.37 (inactive). For the same compound, the NADPH fluorescence slope in assay [5] was -3.9e-05 (inactive). For the same compound, the slope in assay [6] is 0.00325 (inactive).
Compound `C[C@H]1CCCC(=O)CCC/C=C/c2cc(O)cc(O)c2C(=O)O1` yielded a cell count in assay [1] of 420. Besides, the inhibition in assay [1] was 6.1% (inactive); in assay [3] it was -42% (inactive); in assay [7], 13.5% (inactive); in assay [8], 8.12% (inactive). In addition, in assay [2], the inhibition of aggregation was 4.4% (inactive). In addition, the results for the nuclei count in assay [2] and in assay [3] were 93.9% and 108%, respectively. The fluorescence slope in assay [4] was -0.55 (inactive). Further, the NADPH fluorescence slope in assay [5] is -7.2e-05 (inactive). In assay [6], the slope is 0.00303 (inactive).
`O=P(OCC(F)(F)C(F)F)(N1CCCCC1)N1CCCCC1` displayed a cell count in assay [1] of 336. Moreover, the inhibition is -10.1% (inactive) in assay [1], -152% (inactive) in assay [3], 7.79% (inactive) in assay [7] and 9.95% (inactive) in assay [8]. The inhibition of aggregation in assay [2] was -9.4% (inactive). The values for the nuclei count in assay [2] and in assay [3] were 121% and 134%, respectively. Besides, the fluorescence slope in assay [4] is -0.5 (inactive). Besides, the NADPH fluorescence slope in assay [5] is 2.3e-05 (inactive). Further, in assay [6], the slope was 0.00426 (inactive).
For `CCN1c2nc3c(C)cccn3c(=O)c2CC2(C(=O)N(C)C(=O)N(C)C2=O)C1C` (stereo not given), the cell count in assay [1] worked out at 413. In addition, the inhibition in assay [1] was 8.9% (inactive); in assay [3], 19.8% (inactive); in assay [7] it was 16.5% (inactive); in assay [8], 17.7% (inactive). Moreover, the inhibition of aggregation in assay [2] is 8.3% (inactive). Moreover, the nuclei count in assay [2] worked out at 100%; in assay [3], 111%. Further, the fluorescence slope in assay [4] was -0.477 (inactive). Further, in assay [5], the NADPH fluorescence slope is -5.3e-05 (inactive). Further, the slope in assay [6] is 0.00711 (inactive).
As for `Cc1nn(-c2ccccc2)c2c1CC1(C(=O)N(C)C(=O)N(C)C1=O)C1CCCCN21` (stereo not given), the cell count in assay [1] was 438. The inhibition in assay [1] was -14.2% (inactive); in assay [3], -8.8% (inactive); in assay [7], -9.7% (inactive); in assay [8], 28.2% (inactive). Besides, the inhibition of aggregation in assay [2] was 26.9% (inactive). For the same compound, the nuclei count amounted to 65.3% in assay [2] and 101% in assay [3]. In addition, the fluorescence slope in assay [4] was -0.509 (inactive). Moreover, the NADPH fluorescence slope in assay [5] was -2.5e-05 (inactive). In addition, the slope in assay [6] was 0.00545 (inactive).
The compound `COc1ccccc1-n1c(O)c(C=NCc2ccc3c(c2)OCO3)c(=O)[nH]c1=O` registered a cell count in assay [1] of 758. The inhibition was -13.8% (inactive) in assay [1], -117% (inactive) in assay [3], 2.15% (inactive) in assay [7] and 9.73% (inactive) in assay [8]. Further, in assay [2], the inhibition of aggregation was -35.1% (inactive). Besides, the nuclei count was 121% in assay [2] and 124% in assay [3]. Further, the fluorescence slope in assay [4] was -0.611 (inactive). Also, the NADPH fluorescence slope in assay [5] was -5.6e-05 (inactive). The slope in assay [6] is 0.00662 (inactive).
`CCCCN1C(=O)NC(=O)C2(Cc3c(nc4c(C)cccn4c3=O)N3CCc4ccccc4C32)C1=O` (stereo not given): in assay [1], the cell count came to 373. Moreover, the inhibition is -0.5% (inactive) in assay [1], -176% (inactive) in assay [3], 14% (inactive) in assay [7] and 32.3% (inactive) in assay [8]. Besides, the inhibition of aggregation in assay [2] was -11.7% (inactive). For the same compound, the figures for the nuclei count in assay [2] and in assay [3] were 106% and 111%, respectively. Also, the fluorescence slope in assay [4] was -0.482 (inactive). Further, in assay [5], the NADPH fluorescence slope is -4.8e-05 (inactive). For the same compound, the slope in assay [6] is 0.0045 (inactive).
On to `Cc1cc(OCC(=O)O)c2c3c(c(=O)oc2c1)CCCC3`, for which, in assay [1], the cell count is 361. Further, the inhibition was 5.7% (inactive) in assay [1], -74% (inactive) in assay [3], -0.949% (inactive) in assay [7] and -5.67% (inactive) in assay [8]. Besides, in assay [2], the inhibition of aggregation was -15% (inactive). The nuclei count in assay [2] came out at 92.2%; in assay [3], 87.1%. Moreover, in assay [4], the fluorescence slope was -0.117 (active). Also, in assay [5], the NADPH fluorescence slope was -1.4e-05 (inactive). For the same compound, the slope in assay [6] is 0.00624 (inactive).
